From PubChem BioAssay
MK inhibit: inhibitors of Streptococcus pneumoniae mevalonate kinase; inhibition, % at 10 µM; purified MK, PK/LDH-coupled NADH absorbance 340 nm; hit rate 0.48% among 65,000;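 active = ranked among the strongest by inhibition in the single 10 µM screen, a fixed top-ranked set picked for dose follow-up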
Spn PMK inh: blocks S. pneumoniae phosphomevalonate kinase; purified PMK, PK/LDH-coupled NADH absorbance 340 nm; inhibition, % at 10 µM; hit rate 0.49% among 65,000; AID 539;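 active = top-ranked compounds by inhibition in the single 10 µM screen, taking a fixed number of the strongest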;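 also: 0% = full reaction with DMSO carrier and 100% = background rate without enzyme reaction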
NADH enzymes: inhibition of NAD/NADH coupling enzymes, library profiling | coupled PK/LDH NADH assays, four targets | IC50, µM (doses to about 10 µM), inactives show at the top dose inhibition | hit rate 0.02% among 65,000;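 active = single-dose screening hits from any of four coupled enzyme assays that gave an IC50 when retested across doses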;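 also: the DPM-DC format reads NADH fluorescence rather than 340 nm absorbance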
Fluor 339 460: intrinsic fluorescence of library compounds, ex339/em460 – biochemical, MLSMR library, data from DPM-DC assay, artefact control, profiling panel; fluorescence fold increase at 10 µM; compound autofluorescence, ex339/em460 nm, NADH buffer; stronger effect = higher value; 1 = no-compound wells, NADH background; hit rate 5.5% among 65,000;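 active = at 10 µM, mean starting fluorescence two-fold or more over control wells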;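 also: signal is the first read of a kinetic run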
DPM-DC inhibit: blocks S. pneumoniae diphosphomevalonate decarboxylase | calls only at 10 µM | purified DPM-DC, PK/LDH coupled NADH fluorescence | hit rate 0.49% among 65,000 | AID 556;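 active = the 320 compounds with the highest percent inhibition in the single-dose primary screen, excluding strongly autofluorescent ones, cut at about 32% in these data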;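 also: kinetic rate of NADH fluorescence loss reporting ADP formed by the decarboxylase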
A340 absorber: compounds absorbing at 340 nm; fold change at 10 µM; 65,000 tested, under 10 active; AID 708; compound absorbance at 340 nm, fold over control;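 active = at 10 µM dose, initial 340 nm absorbance at least 2 fold that of control wells; inactive = change under 2 fold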;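 also: initial absorbance extrapolated from kinetic A340 decline of NADH oxidation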
* hit, by the source's call; i = inactive; x = no result given; + = active, no number; [ ] = another dose, or the depositor's remark. An excerpt weighted towards active compounds, which were near 6.3% of everything screened.

SMILES	MK inhibit	Spn PMK inh	NADH enzymes	Fluor 339 460	DPM-DC inhibit	A340 absorber
COc1ccc(CNc2oc(-c3ccccc3)nc2C#N)cc1	3.0	0.0	1.0%	1.96	x	1.02
COc1ccc(-c2cc3nc4c(c(N5CCC6(CC5)OCCO6)n3n2)CCCC4)cc1	6.0	8.0	5.0%	2.02*	i	1.02
COC(=O)c1c(NC(=O)c2ccco2)sc(C)c1C	1.0	0.0	1.0%	2.09*	x	1.11
CCCn1cnc2c(c1=O)c1nc3ccccc3nc1n2CCC1=CCCCC1	11.0	11.0	8.0%	2.29*	i	1.02
O=C(CCCCCN1C(=O)c2ccccc2C1=O)NCc1ccccn1	0.0	21.0	7.0%	1.07	i	1
CN(C)c1ccc(NC(=O)c2cc3c(=O)n4ccccc4nc3n2C)cc1	8.0	7.0	6.0%	1.66	i	1.03
CCCC(C(=O)NC1CCCC1)N(CC1CCCO1)C(=O)c1snc(C(N)=O)c1N (stereo not drawn)	18.0	11.0	14.0%	2.79*	i	1.04
Cc1nc2c(C(=O)N3CCN(c4ccccn4)CC3)cnn2c(C)c1Cc1cccc(Cl)c1	0.0	11.0	4.0%	1.33	i	1.02
COc1ccc(CC(=O)Nc2ccc(-c3nc4cc(C)ccc4o3)c(O)c2)cc1OC	0.0	4.0	2.0%	2.19*	x	1.18
CCOC(=O)c1cccc(NC(=O)CSc2nnc(COc3ccccc3C)o2)c1	9.0	7.0	5.0%	1.03	i	1.03
Cc1cc(NC(=O)CCCS(=O)(=O)c2nc(-c3cccs3)cc(C(F)(F)F)n2)no1	3.0	13.0	8.0%	3.37*	x	1.17
O=C(COc1ccccc1)NCc1nnc(SCC(=O)Nc2nccs2)n1-c1ccccc1	0.0	7.0	2.0%	1.04	i	1.05
CCOC(=O)CCC(NC(=O)c1cncc(O)c1)C(=O)OCC (stereo not drawn)	5.0	0.0	6.0%	2.91*	i	1.1
O=C(c1ccc(C(=O)N2CCOCC2)nc1)N1CCOCC1	5.0	12.0	6.0%	1.17	i	1.06
CC1(c2ccncc2)Nc2ccccc2-c2nc3ccccc3n21 (stereo not drawn)	1.0	12.0	6.0%	1.66	i	1.01
COc1cc(-c2nc3cnccn3c2Nc2ccc3c(c2)OCCO3)ccc1O	7.0	0.0	8.0%	1.47	i	1.1
CC(C)Oc1ccc(C2/C(=C(/O)c3ccc(F)cc3)C(=O)C(=O)N2CCCN(C)C)cc1 (stereo not drawn)	17.0	8.0	9.0%	1.04	i	1.04
CCOC(=O)c1oc2c(CN3CCN(C)CC3)c(O)ccc2c(=O)c1-c1ccccc1OC	1.0	1.0	1.0%	0.97	i	1.01
CCCCC(=O)Nc1cccc(-c2nc3ncccc3o2)c1	11.0	14.0	17.0%	2.27*	i	1.04
Cc1cc(=O)oc2cc(OCC(O)CN3CCc4ccccc4C3)ccc12 (stereo not drawn)	0.0	17.0	9.0%	4.17*	x	1.07
O=C(CCN1CCc2ccccc2C1)Nc1ccc(F)cc1	12.0	6.0	6.0%	1.11	i	1.03
Cc1cc(=O)[nH]c2ccccc12	0.0	9.0	15.0%	1.11	+	1.02
CCOC(=O)c1cc2c(=O)n3ccccc3nc2n(CCOC)c1=NC(=O)C(C)(C)C	6.0	12.0	9.0%	2.3*	x	1.06
c1ccc(Cn2nnc3c(N4CCc5ccccc54)ncnc32)cc1	3.0	7.0	5.0%	4.3*	x	1
CSc1ccccc1NC(=O)c1cc(-c2cccs2)on1	3.0	11.0	5.0%	2.28*	i	0.99
SMILES	MK inhibit	Spn PMK inh	NADH enzymes	Fluor 339 460	DPM-DC inhibit	A340 absorber
Cc1ccc(-c2nc3ccccc3n3nnnc23)cc1	9.0	7.0	8.0%	3.76*	x	1.08
COc1ccc(NC(=O)c2nnn(Cc3ccc(SC)cc3)c2N)c(OC)c1	11.0	0.0	29.0%	1.52	+	1.06
CCCNC(=O)c1c(N)n(-c2cccc(OC)c2)c2nc3ccccc3nc12	12.0	7.0	10.0%	3.82*	x	1.03
CCOC(=O)c1ccc(NC(=O)c2c(O)c3ccccc3n(C)c2=O)cc1	7.0	0.0	2.0%	1.1	i	1.06
CC(=O)C(=[N+]=[N-])C(=O)NCc1ccccc1	11.0	9.0	7.0%	1.08	i	1.01
O=C(CC(=O)N1CCN(c2ccccn2)CC1)Nc1ccc2nc3n(c(=O)c2c1)CCCCC3	3.0	9.0	6.0%	1.13	i	1.06
CCOC(=O)COc1ccc2nsnc2c1Cl	6.0	9.0	16.0%	2.92*	+	1.03
CCS(=O)(=O)N1CCC(C(=O)NCC2CCCO2)CC1 (stereo not drawn)	0.0	25.0*	8.0%	1.06	i	1
Nc1nnc(-c2ccncc2)s1	4.0	17.0	11.0%	3.88*	x	1.04
Cc1cc(=O)oc2cc(OCCSCCN3CCOCC3)ccc12	7.0	0.0	3.0%	1.41	i	1.1
Cc1cc(NC(=O)c2cc(-c3ccccn3)nc3ccccc23)no1	9.0	14.0	8.0%	1.2	i	1.07
CC(=O)N1CCN=C1SCc1ccc(Cl)cc1	3.0	0.0	4.0%	0.93	i	1.02
COc1ccc2[nH]c(=O)c(CN(CC3CCCO3)C(=O)Nc3ccccc3OC)cc2c1 (stereo not drawn)	10.0	10.0	14.0%	2.45*	i	1.06
COc1cccc(C2/C(=C(/O)c3ccncc3)C(=O)C(=O)N2CCCN2CCOCC2)c1OC (stereo not drawn)	3.0	6.0	3.0%	1.07	i	1.06
O=C(CSc1nc2cc(Cl)ccc2s1)N1CCN(C(=O)c2ccco2)CC1	0.0	3.0	4.0%	1.02	i	0.98
CNC(=O)c1cc2c(=O)n3cccc(C)c3nc2n1C	6.0	10.0	8.0%	5.01*	x	1.1
CC(C)(C)C1=Nn2c(nnc2C2CCCCC2)SC1	0.0	2.0	1.0%	1.04	i	1.08
COC(=O)CN1CCN(C(=O)c2ccc(F)cc2)c2ccccc2C1	8.0	12.0	7.0%	1.11	i	1.01
COc1cc2c(cc1OC)-c1cc(Nc3ccc4c(c3)OCCO4)nc(=O)n1CC2	0.0	10.0	4.0%	1.33	i	1.07
Cc1cc(N2CCN(c3nc(N4CCOCC4)nc4ccccc34)CC2)c2ccccc2n1	3.0	6.0	7.0%	2.13*	i	1.07
CN1C(=O)c2cccc3c(S(=O)(=O)Nc4ccccn4)ccc1c23	4.0	7.0	6.0%	1.28	i	1.06
c1ccc2nc(-c3nc4ccccc4[nH]3)ccc2c1	2.0	0.0	3.0%	2.26*	x	1
COc1cccc(Cn2c(=S)[nH]c3ccc(N4CCOCC4)cc3c2=O)c1	7.0	16.0	21.0%	3.71*	+	1.06
